# The full ranking holds about 2,900 compounds; the median of “NF-kB SEAP reporter activity, fold change vs agonist alone” is about 0.99, and the highest 2% start at about 2.6. This is one part of a sample in which the highest values are shown more often than they occur.
# Key:
# RAW-Dual [1] = assay: NF-kB SEAP reporter activity, fold change vs agonist alone; cytotoxicity flag (confluency mask): cytotoxic (confluency <70% of control); higher = enhanced NF-kB activity
# In short: (§1)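 Supernatant from RAW-Dual macrophages was read after 20 hours for IRF by QuantiLuc luminescence and for NF-κB by QuantiBlue absorbance at 620 nm. The cells (50,000 cells/well in DMEM, 384-well plates, 37 °C, 5% CO2) had received 50 nL of library stock by pin tool and, 1 h later, a PRR agonist. Reporter activity is expressed relative to agonist-alone wells as fold change, and wells were flagged cytotoxic if IncuCyte confluency was under 70% of agonist controls in both mask sets.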
# RAW-Dual [2] = assay: NF-kB SEAP reporter activity, fold change vs agonist alone; higher = enhanced NF-kB activity
# In short: as §1
# RAW-Dual [3] = assay: NF-kB SEAP reporter activity, fold change vs agonist alone; cytotoxicity flag (confluency mask): not cytotoxic; higher = enhanced NF-kB activity
# In short: as §1
# [4] = agonist: ODN 1826 (TLR9) 0.5 ug/mL
# [5] = agonist: Pam2CSK4 (TLR2/6) 0.1 ug/mL
# [6] = agonist: Pam3CSK4 (TLR2/1) 0.1 ug/mL
# [7] = library stock concentration (final ~1000-fold dilution): 10 mM, cytotoxicity flag (confluency mask): not cytotoxic, agonist: Imiquimod (TLR7) […]
# [8] = library stock concentration (final ~1000-fold dilution): 10 mM, cytotoxicity flag (confluency mask): not cytotoxic, agonist: MPLA (TLR4) […]
# [9] = library stock concentration (final ~1000-fold dilution): 10 mM, cytotoxicity flag (confluency mask): cytotoxic (confluency <70% of control), agonist: Imiquimod (TLR7) […]
# [10] = library stock concentration (final ~1000-fold dilution): 10 mM, cytotoxicity flag (confluency mask): cytotoxic (confluency <70% of control), agonist: MPLA (TLR4) […]
smiles,measurement,setting,value
COc1ccc(-c2ccc3ncc4c(c3c2)n(-c2ccc(N3CCNCC3)c(C(F)(F)F)c2)c(=O)n4C)cn1.O=C(O)/C=C\C(=O)O (library stock concentration (final ~1000-fold dilution): 10 mM),NF-kB SEAP reporter activity,RAW-Dual [1]; agonist: LPS (TLR4) 0.1 ug/mL,0.236
same,NF-kB SEAP reporter activity,RAW-Dual [1]; [4],0.205
same,NF-kB SEAP reporter activity,RAW-Dual [1]; [5],0.085
same,NF-kB SEAP reporter activity,RAW-Dual [1]; [6],0.217
CCNC1(C(N)=O)CCN(c2ncnc3c2nc(-c2ccccc2Cl)n3-c2ccc(Cl)cc2)CC1.Cl,NF-kB SEAP reporter activity,"RAW-Dual [2]; library stock concentration (final ~1000-fold dilution): 2 mM, cytotoxicity flag (confluency mask): not cytotoxic, agonist: Imiquimod (TLR7) […]",0.57
same,NF-kB SEAP reporter activity,"RAW-Dual [2]; library stock concentration (final ~1000-fold dilution): 2 mM, cytotoxicity flag (confluency mask): not cytotoxic, agonist: MPLA (TLR4) […]",0.847
CCNC1(C(N)=O)CCN(c2ncnc3c2nc(-c2ccccc2Cl)n3-c2ccc(Cl)cc2)CC1.Cl (library stock concentration (final ~1000-fold dilution): 2 mM),NF-kB SEAP reporter activity,RAW-Dual [3]; agonist: LPS (TLR4) 0.1 ug/mL,0.587
same,NF-kB SEAP reporter activity,RAW-Dual [3]; [4],0.493
same,NF-kB SEAP reporter activity,RAW-Dual [3]; [5],0.537
same,NF-kB SEAP reporter activity,RAW-Dual [3]; [6],0.482
COc1ccc(-c2ccc3c(N4CCOCC4C)nc(N4CCOCC4C)nc3n2)cc1CO (stereo unspecified),NF-kB SEAP reporter activity,RAW-Dual [2]; [7],1.11
same,NF-kB SEAP reporter activity,RAW-Dual [2]; [8],1.53
COc1ccc(-c2ccc3c(N4CCOCC4C)nc(N4CCOCC4C)nc3n2)cc1CO (stereo unspecified) (library stock concentration (final ~1000-fold dilution): 10 mM),NF-kB SEAP reporter activity,RAW-Dual [3]; agonist: LPS (TLR4) 0.1 ug/mL,1.62
same,NF-kB SEAP reporter activity,RAW-Dual [3]; [4],1.12
same,NF-kB SEAP reporter activity,RAW-Dual [3]; [5],0.372
same,NF-kB SEAP reporter activity,RAW-Dual [3]; [6],0.555
Cc1cc(O)c(-c2ccc(C(C)CN(C)C)cc2)c2c1[nH]c(=O)c1sccc12.Cl.Cl (stereo unspecified) (library stock concentration (final ~1000-fold dilution): 10 mM),NF-kB SEAP reporter activity,RAW-Dual [1]; agonist: LPS (TLR4) 0.1 ug/mL,0.764
same,NF-kB SEAP reporter activity,RAW-Dual [1]; [4],0.357
same,NF-kB SEAP reporter activity,RAW-Dual [1]; [5],0.311
same,NF-kB SEAP reporter activity,RAW-Dual [1]; [6],0.482
Cc1cc(O)c(-c2ccc(C(C)CN(C)C)cc2)c2c1[nH]c(=O)c1sccc12.Cl.Cl (stereo unspecified),NF-kB SEAP reporter activity,RAW-Dual [2]; [9],1.2
same,NF-kB SEAP reporter activity,RAW-Dual [2]; [10],1.37
CC(N)C12CC3CC(CC(C3)C1)C2.Cl (stereo unspecified),NF-kB SEAP reporter activity,RAW-Dual [2]; [8],1.06
CC(N)C12CC3CC(CC(C3)C1)C2.Cl (stereo unspecified) (library stock concentration (final ~1000-fold dilution): 10 mM),NF-kB SEAP reporter activity,RAW-Dual [3]; agonist: LPS (TLR4) 0.1 ug/mL,1.15
same,NF-kB SEAP reporter activity,RAW-Dual [3]; [4],0.619
same,NF-kB SEAP reporter activity,RAW-Dual [3]; [5],1.24
same,NF-kB SEAP reporter activity,RAW-Dual [3]; [6],0.847
O=C(Cn1nnc(-c2ccncc2)c1-c1ccccc1)Nc1ccc(-c2ccccc2)cn1 (library stock concentration (final ~1000-fold dilution): 10 mM),NF-kB SEAP reporter activity,RAW-Dual [3]; agonist: LPS (TLR4) 0.1 ug/mL,1.06
same,NF-kB SEAP reporter activity,RAW-Dual [3]; [4],0.623
same,NF-kB SEAP reporter activity,RAW-Dual [3]; [5],0.34
same,NF-kB SEAP reporter activity,RAW-Dual [3]; [6],0.345
O=C(Cn1nnc(-c2ccncc2)c1-c1ccccc1)Nc1ccc(-c2ccccc2)cn1,NF-kB SEAP reporter activity,RAW-Dual [2]; [7],0.711
same,NF-kB SEAP reporter activity,RAW-Dual [2]; [8],0.961
Cc1noc(C)c1-c1ccc2[nH]c(=O)n3c2c1OCC3c1ccccn1 (stereo unspecified) (library stock concentration (final ~1000-fold dilution): 10 mM),NF-kB SEAP reporter activity,RAW-Dual [3]; agonist: LPS (TLR4) 0.1 ug/mL,1.61
same,NF-kB SEAP reporter activity,RAW-Dual [3]; [4],1.67
same,NF-kB SEAP reporter activity,RAW-Dual [3]; [5],0.501
same,NF-kB SEAP reporter activity,RAW-Dual [3]; [6],1.34
Cc1noc(C)c1-c1ccc2[nH]c(=O)n3c2c1OCC3c1ccccn1 (stereo unspecified),NF-kB SEAP reporter activity,RAW-Dual [2]; [7],1.5
same,NF-kB SEAP reporter activity,RAW-Dual [2]; [8],2.28
COc1cc2c(cc1-c1c(C)noc1C)ncc1[nH]c(=O)n(C(C)c3ccccn3)c12 (stereo unspecified),NF-kB SEAP reporter activity,RAW-Dual [2]; [9],2.61
same,NF-kB SEAP reporter activity,RAW-Dual [2]; [10],2.46
Cc1noc(C)c1-c1cnc2c(-c3ccc(C(=O)O)cc3)cn(C(C)c3ccccn3)c2c1 (stereo unspecified) (library stock concentration (final ~1000-fold dilution): 10 mM),NF-kB SEAP reporter activity,RAW-Dual [3]; agonist: LPS (TLR4) 0.1 ug/mL,2.32
same,NF-kB SEAP reporter activity,RAW-Dual [3]; [4],1.73
same,NF-kB SEAP reporter activity,RAW-Dual [3]; [5],0.767
same,NF-kB SEAP reporter activity,RAW-Dual [3]; [6],2.09
Cc1noc(C)c1-c1cnc2c(-c3ccc(C(=O)O)cc3)cn(C(C)c3ccccn3)c2c1 (stereo unspecified),NF-kB SEAP reporter activity,RAW-Dual [2]; [7],1.59
same,NF-kB SEAP reporter activity,RAW-Dual [2]; [8],2.29
COc1cc2c(cc1-c1c(C)noc1C)ncc1[nH]c(=O)n(C(C)c3ccccn3)c12 (stereo unspecified) (library stock concentration (final ~1000-fold dilution): 10 mM),NF-kB SEAP reporter activity,RAW-Dual [1]; agonist: LPS (TLR4) 0.1 ug/mL,4.87
same,NF-kB SEAP reporter activity,RAW-Dual [1]; [4],2.55
same,NF-kB SEAP reporter activity,RAW-Dual [1]; [5],0.529
same,NF-kB SEAP reporter activity,RAW-Dual [1]; [6],1.93
